The supplement of paper PMC8728848
The sample as a whole holds a higher share of the strongest signals than the screen did.

How the values were obtained:
Assay in all cases: glycan array binding signal (z-score within array); higher = stronger binding
Conditions in all cases: glycan notation: IUPAC condensed, linker removed
Fuc(a1-2)Gal(b1-4)Glc6S = molecular target: Fuc(a1-2)Gal(b1-4)Glc6S
Summary of the method: (§1)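 Arrays were curated from the Consortium for Functional Glycomics database, 3228 in total, and kept only where the protein sequence was available. Binding is expressed as a within-array Z-score. This score was averaged across arrays of the same protein sequence at different concentrations or buffers and across linkers, and negative values can be read as non-binding.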

[1] = molecular target: Fuc(a1-2)[Gal(a1-3)]Gal(b1-4)Glc
Summary of the method: as §1

[2] = molecular target: Fuc(a1-2)[Gal(a1-3)]Gal(b1-4)GlcNAc(b1-2)Man(a1-3)[Fuc(a1-2)[Gal(a1-3)]Gal(b1-4)GlcNAc(b1-2)Man(a1-6)]Man(b1-4)GlcNAc(b1-4)GlcNAc
Summary of the method: as §1

[3] = molecular target: Fuc(a1-2)[GalNAc(a1-3)]Gal
Summary of the method: as §1

[4] = molecular target: Fuc(a1-2)[GalNAc(a1-3)]Gal(b1-4)Glc
Summary of the method: as §1

[5] = molecular target: Fuc(a1-2)[GalNAc(a1-3)]Gal(b1-4)GlcNAc(b1-2)Man(a1-3)[Fuc(a1-2)[GalNAc(a1-3)]Gal(b1-4)GlcNAc(b1-2)Man(a1-6)]Man(b1-4)GlcNAc(b1-4)GlcNAc
Summary of the method: as §1

[6] = molecular target: Fuc(a1-2)[GalNAc(a1-3)]Gal(b1-4)GlcNAc(b1-3)Gal(b1-4)GlcNAc
Summary of the method: as §1

[7] = molecular target: Fuc(a1-2)[GalNAc(a1-3)]Gal(b1-4)GlcNAc(b1-3)Gal(b1-4)GlcNAc(b1-3)Gal(b1-4)GlcNAc
Summary of the method: as §1

[8] = molecular target: Fuc(a1-3)[Gal(b1-4)]GlcNAc
Summary of the method: as §1

[9] = molecular target: Fuc(a1-3)[GalNAc(b1-4)]GlcNAc
Summary of the method: as §1

[10] = molecular target: Gal(b1-3)GalNAc(a1-3)[Fuc(a1-2)]Gal(b1-4)Glc
Summary of the method: as §1

[11] = molecular target: Gal(b1-3)GalNAc(a1-3)[Fuc(a1-2)]Gal(b1-4)GlcNAc
Summary of the method: as §1

[12] = molecular target: Gal(b1-3)GlcNAc(a1-6)Gal(b1-4)GlcNAc
Summary of the method: as §1

[13] = molecular target: Gal(b1-3)GlcNAc(b1-3)Gal(b1-4)GlcNAc(b1-6)[Gal(b1-3)GlcNAc(b1-3)]Gal(b1-4)Glc
Summary of the method: as §1

[14] = molecular target: Gal(b1-4)GalNAc(a1-3)[Fuc(a1-2)]Gal(b1-4)GlcNAc
Summary of the method: as §1

[15] = molecular target: Gal(b1-4)GlcNAc(b1-2)Man(a1-3)[GlcNAc(b1-2)Man(a1-6)]Man(b1-4)GlcNAc(b1-4)GlcNAc
Summary of the method: as §1

[16] = molecular target: Gal(b1-4)GlcNAc(b1-2)Man(a1-6)Man(b1-4)GlcNAc(b1-4)GlcNAc
Summary of the method: as §1

Gal4S(b1-4)GlcNAc = molecular target: Gal4S(b1-4)GlcNAc
Summary of the method: as §1

Gal6S(b1-3)GlcNAc = molecular target: Gal6S(b1-3)GlcNAc
Summary of the method: as §1

GlcA(b1-3)GlcNAc = molecular target: GlcA(b1-3)GlcNAc
Summary of the method: as §1

[17] = molecular target: GlcNAc(a1-4)Gal(b1-4)GlcNAc(b1-3)Gal(b1-4)Glc
Summary of the method: as §1

[18] = molecular target: GlcNAc(b1-2)Man(a1-3)[GlcNAc(b1-4)][GlcNAc(b1-2)Man(a1-6)]Man(b1-4)GlcNAc(b1-4)GlcNAc
Summary of the method: as §1

[19] = molecular target: GlcNAc(b1-2)[GlcNAc(b1-6)]Man(a1-6)[GlcNAc(b1-2)Man(a1-3)]Man(b1-4)GlcNAc(b1-4)GlcNAc
Summary of the method: as §1

[20] = molecular target: GlcNAc(b1-2)[GlcNAc(b1-6)]Man(a1-6)[GlcNAc(b1-2)Man(a1-3)][GlcNAc(b1-4)]Man(b1-4)GlcNAc(b1-4)GlcNAc
Summary of the method: as §1

[21] = molecular target: GlcNAc(b1-4)[GlcNAc(b1-6)]GalNAc
Summary of the method: as §1

Man(a1-2)Man(a1-3)Man = molecular target: Man(a1-2)Man(a1-3)Man
Summary of the method: as §1

Man(a1-6)Man = molecular target: Man(a1-6)Man
Summary of the method: as §1

Neu5Ac(a2-3)Gal = molecular target: Neu5Ac(a2-3)Gal
Summary of the method: as §1

[22] = molecular target: Neu5Ac(a2-3)Gal(b1-3)GalNAc
Summary of the method: as §1

[23] = molecular target: Neu5Ac(a2-3)Gal(b1-3)[Neu5Ac(a2-3)Gal(b1-4)]GlcNAc
Summary of the method: as §1

[24] = molecular target: Neu5Ac(a2-3)Gal(b1-4)GlcNAc(b1-3)Gal(b1-4)GlcNAc(b1-3)Gal(b1-4)GlcNAc
Summary of the method: as §1

[25] = molecular target: Neu5Ac(a2-3)Gal6S(b1-4)GlcNAc
Summary of the method: as §1

[26] = molecular target: Neu5Ac(a2-6)Gal(b1-3)GlcNAc(b1-3)[Gal(b1-4)GlcNAc(b1-6)]Gal(b1-4)Glc
Summary of the method: as §1

[27] = molecular target: Neu5Ac(a2-6)Gal(b1-4)GlcNAc(b1-2)Man(a1-3)Man(b1-4)GlcNAc(b1-4)GlcNAc
Summary of the method: as §1

[28] = molecular target: Neu5Ac(a2-6)Gal(b1-4)GlcNAc(b1-3)Gal(b1-4)GlcNAc
Summary of the method: as §1

B1: Gal 4 (Canis lupus) (protein)
chain: MAYVPAPGYQPTYNPTLPYNKPIPGGLSVGMSVYIQGITSEHMRRFCVNFVAGAHPGSDIAFHFNPRFDGWDKVVFNSHLGGKWGSEEKKRSMPFRKGTHFELVFMVLAEHYKVVVNGNPFYEFGHRLPLQLVTHLQVEGDVELQSINFIGGTQPLGQGPGHTQQQPSSLPTMEGPPVFNPPVPFRKRLQGGLTVRRTVIIKGFVPFTSKSFVINFMVESSGDLALHINPRLTEGLVVRNSCLNGSWGSEDRKLSYNPFIPGQFFDLSIRCGMDRFKVYANGQHLFDFSHRLLALQNVDMLEINGDVTLSYIQV
Q: How did the “glycan array binding signal (z-score)” value (Fuc(a1-2)Gal(b1-4)Glc6S) turn out when B1 was run?
A: Its value is 0.071.

Q: What about the “glycan array binding signal (z-score)” value [1] of the same binder?
A: Its value is 8.77.

Q: What about the “glycan array binding signal (z-score)” value [2] of the same binder?
A: The value was 2.77.

Q: And the “glycan array binding signal (z-score)” value [3]?
A: Its value is -0.155.

Q: What about the “glycan array binding signal (z-score)” value [4] of the same binder?
A: The value was 5.95.

Q: What about the “glycan array binding signal (z-score)” value [5] of the same binder?
A: The value was 3.76.

Q: And the “glycan array binding signal (z-score)” value [6]?
A: Its value is 7.32.

Q: And the “glycan array binding signal (z-score)” value [7]?
A: Its value is 0.359.

Q: And the “glycan array binding signal (z-score)” value [8]?
A: The value was -0.151.

Q: What about the “glycan array binding signal (z-score)” value [9] of the same binder?
A: Its value is -0.147.

Q: And the “glycan array binding signal (z-score)” value [10]?
A: Its value is 11.1.

Q: What about the “glycan array binding signal (z-score)” value [11] of the same binder?
A: Its value is 2.63.

Q: And the “glycan array binding signal (z-score)” value [12]?
A: The value was -0.137.

Q: And the “glycan array binding signal (z-score)” value [13]?
A: Its value is -0.146.

Q: And the “glycan array binding signal (z-score)” value [14]?
A: Its value is 3.3.

Q: What about the “glycan array binding signal (z-score)” value [15] of the same binder?
A: The value was -0.154.

Q: What about the “glycan array binding signal (z-score)” value [16] of the same binder?
A: Its value is -0.156.

Q: What about the “glycan array binding signal (z-score)” value (Gal4S(b1-4)GlcNAc) of the same binder?
A: Its value is -0.144.

Q: And the “glycan array binding signal (z-score)” value (Gal6S(b1-3)GlcNAc)?
A: The value was -0.135.

Q: And the “glycan array binding signal (z-score)” value (GlcA(b1-3)GlcNAc)?
A: Its value is 0.144.

Q: What about the “glycan array binding signal (z-score)” value [17] of the same binder?
A: The value was -0.147.

Q: And the “glycan array binding signal (z-score)” value [18]?
A: The value was -0.148.

Q: And the “glycan array binding signal (z-score)” value [19]?
A: The value was -0.148.

Q: And the “glycan array binding signal (z-score)” value [20]?
A: Its value is -0.148.

Q: What about the “glycan array binding signal (z-score)” value [21] of the same binder?
A: Its value is -0.147.

Q: What about the “glycan array binding signal (z-score)” value (Man(a1-2)Man(a1-3)Man) of the same binder?
A: Its value is -0.142.

Q: And the “glycan array binding signal (z-score)” value (Man(a1-6)Man)?
A: The value was -0.148.

Q: What about the “glycan array binding signal (z-score)” value (Neu5Ac(a2-3)Gal) of the same binder?
A: Its value is -0.152.

Q: And the “glycan array binding signal (z-score)” value [22]?
A: The value was -0.145.

Q: What about the “glycan array binding signal (z-score)” value [23] of the same binder?
A: The value was -0.156.

Q: And the “glycan array binding signal (z-score)” value [24]?
A: Its value is -0.153.

Q: What about the “glycan array binding signal (z-score)” value [25] of the same binder?
A: The value was -0.16.

Q: What about the “glycan array binding signal (z-score)” value [26] of the same binder?
A: Its value is -0.151.

Q: And the “glycan array binding signal (z-score)” value [27]?
A: Its value is -0.151.

Q: What about the “glycan array binding signal (z-score)” value [28] of the same binder?
A: The value was -0.151.
